# Experimental data reported in PubChem BioAssay AID651582 (Sanford-Burnham Center for Chemical Genomics, 2012).
# The campaign covered roughly 230,000 compounds. About 1,500 (0.65%) were called active.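 The calls were made as follows: active = pattern-corrected inhibition of lipid staining of at least 50% with the nuclear-stain viability signal not falling by more than 50%; inactive = the rest, inconclusive results apart.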 The full list was thinned out, with actives kept by preference.
# Test: TAG lipid buildup reduction in H9c2 cells – cell-based, uHTS, fluorescence, primary screen (AID 651582);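 as to inhibition: 0% = DMSO wells and 100% = triacsin C control wells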
# Settings: Nile Red lipid (TAG) fluorescence, at 12.5 µM, cells loaded with 200 µM oleic acid; DAPI nuclei signal change (viability), lower = more cytotoxic: measured here: DAPI nuclei count viability; inhibition: stronger effect = higher value
Compound,"DAPI nuclei signal change (viability), lower = more cytotoxic [%]",inhibition
C=CCNC(=S)N/N=C/c1ccc(OCc2ccccc2)cc1,1.44,9.8% (inactive)
COc1ccc(/C=C2/CCCc3ccccc3C2=O)cc1,-45.7,59.8% (active)
COc1ccc(S(=O)(=O)N(C)C)cc1NC(=O)COC(=O)c1n[nH]c2ccccc12,-4.57,4.68% (inactive)
O=C(Nc1cc2c3c(c1)C1CCCC1CN3CC1CCCC21)c1ccc([N+](=O)[O-])cc1 (stereo not given),-11.5,53.3% (active)
Cc1ccccc1OCC(=O)Nc1ccc(N2CCN(C(=O)C(C)C)CC2)c(Cl)c1,-3.43,53.8% (active)
CCCOc1ccccc1C1CC(=O)Nc2cc3c(cc21)OCO3 (stereo not given),-7.65,28.7% (inactive)
COc1ccccc1NC1=NC2(CCCC2)N=C(N)N1,-8.79,8.65% (inactive)
COc1cccc(NC(=O)C2(C)CCN2Cc2ccccc2Cl)c1 (stereo not given),10.6,-19.4% (inactive)
CCN(CC)CCN(C(=O)c1ccc2c(c1)CCCC2)c1nc2c(OC)cccc2s1,40,-1.62% (inactive)
CC(C)C(=O)N1CCC2(CC1)Oc1ccc(F)cc1C(=O)C21CC(c2ccccc2)=NO1 (stereo not given),-26.9,60% (active)
Cc1cccc(NC(=O)c2nnn(-c3cccc(C(F)(F)F)c3)c2N)c1,-5.82,3.82% (inactive)
Cc1ccc(OCCNC(=O)c2cccc(S(=O)(=O)N3CCN(Cc4ccccc4)CC3)c2)cc1,3.36,-7.75% (inactive)
COc1cccc(-n2c(=S)sc3c(=O)n(-c4ccccc4OC)c(SCC4OCCO4)nc32)c1,-13.5,20.8% (inactive)
C=CC(=O)Nc1ccc(Nc2ccnc(Nc3ccc(N4CCN(C)CC4)cc3)n2)cc1,-47,88.2% (active)
CCOc1ccc(-n2c(O)c(/C=N/Nc3nnc(C)c(=O)[nH]3)c3ccccc3c2=O)cc1,5.58,-10.7% (inactive)
COc1ccc(-c2ccc(CN3C(CC(C)C)C(=O)N(Cc4cn(CC5CCCCC5)nn4)CCS3(=O)=O)cc2)cc1 (stereo not given),-3.84,14.3% (inactive)
CC(C)OC(=O)c1ccc(NCc2cc(O)ccc2O)cc1Cl,-60.3,108% (inactive)
COc1cc(C(=O)OCC(=O)NC23CC4CC(CC(C4)C2)C3)cc(OC)c1OC,-0.331,-18.4% (inactive)
CCCCCCCCNS(=O)(=O)CCNC1CCCCC1,-4.65,5.91% (inactive)
CCOC(=O)C1(C)CCCN(C(=O)c2cccc(Cl)c2)C1 (stereo not given),4.05,-18.8% (inactive)

Compound,"DAPI nuclei signal change (viability), lower = more cytotoxic [%]",inhibition
CCOC(=O)c1cc(-c2sc(NC(=O)c3ccccc3)nc2C)n(Cc2ccccc2)n1,-2.4,44.7% (inactive)
C=CCNC(=S)N/N=C/c1ccc(C)s1,-18.5,56% (active)
Cc1nnc(N/N=C/c2ccccn2)[nH]c1=O,-33.8,53.3% (active)
CCCNC(=O)C1(C)CCN(C(=O)c2ccc(F)cc2Cl)C1 (stereo not given),8.17,2.28% (inactive)
CN1CCC(N(C)S(=O)(=O)c2ccc(NC(=O)c3cccc(C#N)c3)cc2)CC1,-3.7,15.9% (inactive)
Cc1cccc(-c2cnc(C(O)c3ccc4ccccc4c3)[nH]2)c1 (stereo not given),0.713,-12.6% (inactive)
CCOc1ccc(CN2CCN(Cc3ccc4cc(F)ccc4n3)CC2CCO)cc1 (stereo not given),1.54,7.07% (inactive)
Cn1c(CCN2CCN(c3ccccn3)CC2)nc2cc(NS(=O)(=O)c3ccc(F)cc3)ccc21,6.59,-5.66% (inactive)
COc1ccc(S(=O)(=O)N2CCc3ccccc32)cc1C(=O)Nc1cc(S(C)(=O)=O)ccc1Cl,-36.5,61.6% (active)
CC1CN(Cc2ccco2)C(=S)N(c2ccccc2)C1=O (stereo not given),-1.49,-14.4% (inactive)
CN(C)S(=O)(=O)c1cccc(NC(=O)COc2ccc3ccccc3c2)c1,-8.57,-14% (inactive)
Cc1cc(C)cc(NC(=O)NCc2ccccn2)c1,7.71,-29.5% (inactive)
C=C(C)C(=O)O[C@H]1C/C(C)=C\C(=O)/C=C(\C)[C@H](O)[C@@H]2OC(=O)C(=C)[C@@H]21,-49.2,51.2% (active)
O=C(Cc1ccccc1)N1CCN(S(=O)(=O)c2ccc([N+](=O)[O-])cc2)CC1,-3.05,-0.872% (inactive)
Cc1cccc(C(=O)Nc2nnc(S(=O)(=O)N3CCCCCC3)s2)c1,-4.18,6.02% (inactive)
COc1ccc(S(=O)(=O)N2CCCCC2c2cc(C(=O)NCc3ccc(F)cc3)no2)cc1 (stereo not given),-7.14,11.8% (inactive)
CC(=O)NCc1ccc(-c2csc(NC(=O)CCCc3nc4ccccc4c(=O)[nH]3)n2)cc1,0.981,12% (inactive)
NC(=O)c1ccccc1N(Cc1ccccc1)S(=O)(=O)c1ccccc1,-8.47,2.63% (inactive)
Brc1ccc(CN2CC[C@H]3C=CCc4cccc(c43)C2)cc1,12.5,-54.7% (inactive)
C(=N\N1CCN(c2ccccn2)CC1)/C1=C(N2CCOCC2)C(=C/c2ccccc2)/CC1,12.6,8.28% (inactive)
